{"source": "PubChem BioAssay AID720582", "about": "(The Scripps Research Institute Molecular Screening Center, 2013)", "note": "Screen size: about 370,000 compounds; about 2,300 (0.62%) were called active.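 Rule for the calls: active = inhibition above a per-campaign cutoff equal to the mean of compounds falling between control-based bounds plus 3 SD (cut at about 20% in these data); inactive = the rest.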 Many of the other results were omitted from the sample, so actives are more common in it than they were."}
{"molecular_target": "Disintegrin and metalloproteinase domain-containing protein 10 (Homo sapiens) (UniProt O14672)", "sequence (O14672 214-748 limits assumed)": "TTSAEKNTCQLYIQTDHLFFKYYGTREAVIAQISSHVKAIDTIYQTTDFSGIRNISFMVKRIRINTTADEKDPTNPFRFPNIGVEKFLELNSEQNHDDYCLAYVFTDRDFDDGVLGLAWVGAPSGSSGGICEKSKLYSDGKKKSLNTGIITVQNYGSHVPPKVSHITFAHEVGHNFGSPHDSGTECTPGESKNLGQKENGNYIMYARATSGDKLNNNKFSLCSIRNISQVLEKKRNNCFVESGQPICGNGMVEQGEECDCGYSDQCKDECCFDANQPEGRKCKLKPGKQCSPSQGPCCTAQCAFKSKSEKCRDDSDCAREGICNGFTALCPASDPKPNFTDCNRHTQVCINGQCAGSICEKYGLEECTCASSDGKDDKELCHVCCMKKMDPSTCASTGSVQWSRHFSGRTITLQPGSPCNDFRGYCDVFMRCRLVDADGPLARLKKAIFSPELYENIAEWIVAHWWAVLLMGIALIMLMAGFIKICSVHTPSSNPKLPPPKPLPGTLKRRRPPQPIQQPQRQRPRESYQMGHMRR", "assay": "human ADAM10 inhibitors, primary screen, biochemical, QFRET, HTS (AID 720582);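 note: 0% = DMSO wells while the 100% control is not disclosed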", "details": "recombinant ADAM10, EDANS/DABCYL FRET peptide cleavage, 3 h; at 7 µM; stronger effect = higher value"}
{"molecule": "COC(=O)[C@@]12C[C@@H](CC(=O)NCCCCc3ccccc3)C(=O)N(CCc3ccc(OC)c(OC)c3)C1=CCC(C)(C)C2", "inhibition": "20.4% (active)"}
{"molecule": "O=C(CCS(=O)(=O)c1ccccc1)Nc1ccc(Cl)c(Cl)c1", "inhibition": "-2.68% (inactive)"}
{"molecule": "CCOC(=O)c1cccc(NC(=O)CN(C)S(=O)(=O)c2ccc(-c3cocn3)s2)c1", "inhibition": "8.22% (inactive)"}
{"molecule": "COc1cc(SC)ccc1C(=O)Nc1nc(C)cs1", "inhibition": "-7.24% (inactive)"}
{"molecule": "O=S(=O)(c1cccc(S(=O)(=O)N2CCC(n3nnc4ccccc43)CC2)c1)N1CCCCC1", "inhibition": "20.5% (active)"}
{"molecule": "CCOC(=O)[C@]12CCCC3=C1N(CCC3)C(=O)[C@@H](CC(=O)N1CCSCC1)C2", "inhibition": "4.75% (inactive)"}
{"molecule": "CCCOc1ccc(F)cc1-c1cc(C(=O)NCc2ccc(F)cc2)[nH]n1", "inhibition": "15.3% (inactive)"}
{"molecule": "COc1ccnc(C(=O)N2CCC(Oc3cccnc3)CC2)c1", "inhibition": "1.62% (inactive)"}
{"molecule": "CNC(=O)c1[nH]cnc1C(=O)N[C@@H](CC(C)C)C(=O)OCc1ccccc1", "inhibition": "-0.66% (inactive)"}
{"molecule": "COc1cc(COCC(O)CN2CCN(Cc3ccc4c(c3)OCO4)CC2)cc(OC)c1OC", "note": "(stereo not given)", "inhibition": "-2.3% (inactive)"}
{"molecule": "O=C(CC(O)(C(F)(F)F)C(F)(F)F)Nc1ccc(Cl)c(Cl)c1", "inhibition": "23.7% (active)"}
{"molecule": "COc1ccc(Cl)cc1NC(=O)c1cccc(N2C(=O)C3CC=CCC3C2=O)c1", "note": "(stereo not given)", "inhibition": "3.57% (inactive)"}
{"molecule": "COc1cc(NC(=O)COC(=O)c2cnc(C)cn2)c(C)cc1[N+](=O)[O-]", "inhibition": "2.74% (inactive)"}
{"molecule": "COc1ccc(C2=NN(C(=O)CSc3nc(=O)n4ccc(C)cc4n3)C(c3ccc(C)cc3)C2)cc1", "note": "(stereo not given)", "inhibition": "-4.74% (inactive)"}
{"molecule": "CSc1nccc(NC(=O)c2ccc(C(C)(C)C)cc2)n1", "inhibition": "10.6% (inactive)"}
{"molecule": "CCc1ccccc1NC(=O)CSc1nnc(-c2cccs2)o1", "inhibition": "-1.28% (inactive)"}
{"molecule": "Cc1[nH]c2ccccc2c1C(=O)COC(=O)c1c(-c2ccccc2)noc1C", "inhibition": "24.7% (active)"}
{"molecule": "CC(C)Oc1ccc(CC(=O)NNC(=S)Nc2ccc(Br)cc2)cc1", "inhibition": "23.5% (active)"}
{"molecule": "O=C(CNC(=O)c1ccc(Cl)cc1Cl)NCC(=O)Nc1ccccc1N1CCOCC1", "inhibition": "83.6% (active)"}
{"molecule": "COCC(=O)N[C@@H]1C[C@@H]2O[C@@H](CO)CC[C@@H]2O[C@@H]1CCc1ccc(-c2ccccc2)cc1", "inhibition": "4.87% (inactive)"}
{"molecule": "Cc1ccc(CC(=O)Nc2ccc(S(=O)(=O)N3CCOCC3)cc2)cc1C", "inhibition": "9.05% (inactive)"}
{"molecule": "Cc1ccc(-n2c(SCC(=O)Nc3cccc4ccccc34)nnc2-c2ccccn2)cc1", "inhibition": "-6.55% (inactive)"}
{"molecule": "CC(C)(C)CN1C(=O)C(=O)NC[C@H]1Cc1cccc2ccccc12", "inhibition": "-16.5% (inactive)"}
{"molecule": "COc1ccc(CCNC(=O)CSc2nc3c([nH]2)c(=O)n(C)c(=O)n3C)cc1", "inhibition": "-8.76% (inactive)"}
{"molecule": "COc1ccnc(NC(=S)N2CCN(c3ncc(C(F)(F)F)cc3Cl)CC2)c1", "inhibition": "-1.47% (inactive)"}
{"molecule": "Cc1ccc(Cn2cc(CN3[C@@H](C)COc4cc(Br)ccc4S3(=O)=O)nn2)cc1", "inhibition": "-3.91% (inactive)"}
{"molecule": "COc1ccc(C2CC(c3ccccc3)=NN2C(=O)COC(=O)COc2ccccc2)cc1", "note": "(stereo not given)", "inhibition": "20.3% (active)"}
{"molecule": "CSc1ccc(C=Nn2c(-c3ccc(F)cc3)n[nH]c2=S)cc1", "inhibition": "-11.4% (inactive)"}
{"molecule": "CCCC(=O)Nc1cccc(NC(=S)NC(=O)C(C)Oc2ccc(Cl)cc2Cl)c1", "note": "(stereo not given)", "inhibition": "6.41% (inactive)"}
{"molecule": "O=C(C(=O)N1CCC(CNS(=O)(=O)Cc2ccccc2)CC1)c1cc2ccccc2o1", "inhibition": "0.44% (inactive)"}
{"molecule": "COC(=O)C[C@@H]1CC[C@@H]2[C@H](COc3ccc(NC(=O)c4cccc(F)c4)cc3C(=O)N2C)O1", "inhibition": "9.14% (inactive)"}
{"molecule": "COc1ccc(N2CCN(CCNS(=O)(=O)c3ccc(Cl)s3)CC2)cc1", "inhibition": "0.29% (inactive)"}
{"molecule": "O=C1NC(Nc2nc3ccccc3s2)(C(F)(F)F)C(=O)N1C1CCCCC1", "note": "(stereo not given)", "inhibition": "21% (active)"}
{"molecule": "COc1ccc(Cn2cc(COC(=O)N(C)Cc3ccccc3)nn2)cc1", "inhibition": "1.83% (inactive)"}
{"molecule": "COc1ccc(C(=O)NNc2cc(C)nc(NNC(=O)c3ccc(OC)cc3)n2)cc1", "inhibition": "-1.03% (inactive)"}
{"molecule": "CCOC(=O)[C@]12CCCC3=C1N(CCC3)C(=O)[C@@H](CC(=O)NCC13CC4CC(CC(C4)C1)C3)C2", "inhibition": "3.03% (inactive)"}
{"molecule": "COc1ccc(Cl)cc1NC(=O)CN(C)C(=O)c1ccc2n[nH]nc2c1", "inhibition": "-4.74% (inactive)"}
{"molecule": "COC(=O)c1cc(S(=O)(=O)N2CCN(C(=O)C3CCCO3)CC2)cn1C", "note": "(stereo not given)", "inhibition": "-4.05% (inactive)"}
{"molecule": "CCOC(=O)c1csc(NC(=O)C2CCCN(S(=O)(=O)c3ccc(Cl)s3)C2)n1", "note": "(stereo not given)", "inhibition": "10% (inactive)"}
{"molecule": "COC(=O)[C@@]12CCCCC=C1N(CCc1ccc(Cl)cc1)C(=O)[C@H]2CC(=O)NCc1ccc(OC)c(OC)c1", "inhibition": "5.19% (inactive)"}
{"molecule": "COc1ccc(-c2cc(C(=O)N3CCN(Cc4ccc5c(c4)OCO5)CC3)on2)cc1OC", "inhibition": "-0.99% (inactive)"}
{"molecule": "COc1cc(/C=C/C(=O)n2cnc3ccccc32)cc(OC)c1OC", "inhibition": "-59.7% (inactive)"}
{"molecule": "CC(C)CNc1cccc2c1S(=O)(=O)N(Cc1cn(Cc3ccc(Cl)cc3)nn1)Cc1ccccc1O2", "inhibition": "-29.6% (inactive)"}
{"molecule": "C[C@@H]1NC(=O)[C@@]2(C)[C@@H](c3ccccc3)[C@H]3COc4ccccc4[C@@H]3N2C1=O", "inhibition": "-7.53% (inactive)"}
{"molecule": "COc1ccc(Cl)cc1NC(=O)COC(=O)C(CC(C)C)N1C(=O)C2CC=CCC2C1=O", "note": "(stereo not given)", "inhibition": "28% (active)"}
{"molecule": "O=C(CSc1nnc(-c2cccc(Cl)c2)n1Cc1ccco1)Nc1ccc(OCc2ccccc2)cc1", "inhibition": "7.99% (inactive)"}
{"molecule": "O=C(NCc1cccs1)C1CCN(S(=O)(=O)c2ccccc2[N+](=O)[O-])CC1", "inhibition": "7.43% (inactive)"}
{"molecule": "CCCCC(=O)N[C@@H]1CC[C@@]23CCCN2C(=O)CCC[C@H]3[C@H]1C", "inhibition": "-8.02% (inactive)"}
{"molecule": "CC(=O)Nc1ccc(OC[C@@H](O)CN2CCC(C(O)(c3ccccc3)c3ccccc3)CC2)cc1", "inhibition": "4.68% (inactive)"}
{"molecule": "Cc1ccc(Cn2cc(COC(=O)N(C)Cc3ccccc3)nn2)cc1", "inhibition": "-0.56% (inactive)"}
{"molecule": "CCCCCN1CCCCC(NC(=O)C(C)CCC)C1=O", "note": "(stereo not given)", "inhibition": "-6.07% (inactive)"}
{"molecule": "COC1=C[C@H](C(=O)NCCNC(C)=O)[C@H](C)[C@@H](c2ccccc2)CC1=O", "inhibition": "4.85% (inactive)"}
{"molecule": "Cc1c(C(C)c2ccccc2O)[nH]c2ccccc12", "note": "(stereo not given)", "inhibition": "11.8% (inactive)"}
{"molecule": "CC(C)(C)c1ccc(S(=O)(=O)NCC2CCN(C(=O)C(=O)c3cc4ccccc4o3)CC2)cc1", "inhibition": "24.4% (active)"}
{"molecule": "CCCCNC(=O)C[C@H]1C[C@@]2(C(=O)OC)C(=C[C@H](COCc3ccccc3)O[C@@H]2C)N(Cc2ccc(Cl)cc2Cl)C1=O", "inhibition": "9.41% (inactive)"}
